# Shown are actives, neighbours in structure and some others; about 7.9% of the full set was active somewhere.
# KB-3-1 cytotox – qHTS assay for MDR1-selective chemotherapeutics: Primary screen using the parental adenocarcinoma cell KB-3-1; KB-3-1 viability, CellTiter-Glo ATP luminescence, 72 h; Potency, µM (series often up to 46.1 µM), hits mostly cytotoxic; 400,000 compounds, 1.4% hits; AID 1347075, 2019; also: % is scaled to controls: 0 for no effect and ±100 for the full control effect; nearly all actives have a fitted effect of over 60% in size
#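 Parental KB-3-1 viability, qHTS format: 72 h compound exposure, 37 °C; CellTiter-Glo; media-only wells and DMSO plates as controls; concentration-effect fits on corrected data.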
# MCF10A rereplic – A quantitative high throughput screen for small molecules that induce DNA re-replication in MCF 10a normal breast cells; MCF 10A DNA re-replication, Hoechst nuclear intensity, 48 h; Potency, µM (top dose mostly 46.1 µM), for inactives: top-dose activity, positive = re-replication, actives largely listed as activators; 350,000 compounds, 2.9% hits; AID 624296, 2012; also: % of control where 0% means no effect; nearly all actives have a fitted effect of over 50% in size
# KB-V1 MDR tox – qHTS assay for MDR1-selective chemotherapeutics: Primary screen using the drug-selected MDR subline cells KB-V1 | KB-V1 MDR cells viability, CellTiter-Glo, 72 h | AID 1347076, 2019 | 400,000 compounds, 3.4% hits | Potency, µM (highest dose often 46.1 µM), actives largely listed as cytotoxic; also: % is scaled to controls: 0 for no effect and ±100 for the full control effect; nearly all actives have a fitted effect of over 60% in size
#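 Potencies derive from concentration-effect curves fitted to normalized luminescence (CellTiter-Glo) of KB-V1 cells treated for 72 h at 37 degrees C in phenol-red-free DMEM containing 10% FBS.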
# HT1080 IDH1KD tx – qHTS for induction of synthetic lethality in tumor cells producing 2HG: qHTS for the HT-1080-IDH1KD cell line; AID 686971, 2013; 360,000 compounds, 2% hits; HT-1080 IDH1 knockdown viability, ATP luminescence, 48 h; Potency, µM (series often up to 46.1 µM), inactives show top-dose activity, negative = toxicity, usual class: cytotoxic;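 also: 0% = DMSO wells and -100% = cell-free medium wells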
#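 Viability of IDH1-knockdown HT-1080 fibrosarcoma cells was assessed by CellTiter-Glo after 48 h at 37 °C with titrated compound; concentration-effect curves were classified by fit quality and response size.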
# SW480 rereplic – A quantitative high throughput screen for small molecules that induce DNA re-replication in SW480 colon adenocarcinoma cells; SW480 DNA re-replication, Hoechst DNA content imaging, 48 h; Potency, µM (highest dose often 46.1 µM), without a hit: at the top dose re-replication activation, actives largely listed as activators; 340,000 compounds, 1.8% hits; also: % of control where 0% means no effect; nearly all actives have a fitted effect of over 55% in size
#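 DNA re-replication was detected as more nuclei of elevated Hoechst intensity after 48 hr exposure to compound (23 nL pinned per well of 250 cells).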
# HT1080NT lethal – qHTS for induction of synthetic lethality in tumor cells producing 2HG: qHTS for the HT-1080-NT fibrosarcoma cell line; Potency, µM (highest dose often 46.1 µM), inactives show at the top dose activity, negative = less viability, most hits filed as cytotoxic; 360,000 compounds, 1.6% hits; HT-1080-NT fibrosarcoma viability, CellTiter-Glo ATP luminescence, 48 h;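 also: NT is the 2HG producing partner of a matched IDH1 knockdown line; 0% = DMSO-treated cells and -100% = media-only wells without cells; nearly all actives have a fitted effect of over 55% in size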
#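 Luminescent CellTiter-Glo readout after 48 hours of compound exposure at 37 degrees C defined viability of HT-1080-NT cells. Activity was normalized to DMSO wells and cell-free media wells; concentration-response curves were fitted and assigned curve classes.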
# Starred values were filed as active, the others as inactive; i = inactive; ? = inconclusive; nt = no result shown; ! = a repeat was not active; [ ] = remark or other dose. Calls follow the shape of the dose curve; as a rule, active = well fitted curve in the direction sought with a large enough effect; inconclusive = small, poorly fitted or top-dose-only effect, or another doubt; inactive = no such curve, though single readings can be large; an effect the other way counts as inactive or inconclusive. Potency is read from the fitted curve at half-maximal effect.
SMILES,KB-3-1 cytotox,MCF10A rereplic,KB-V1 MDR tox,HT1080 IDH1KD tx,SW480 rereplic,HT1080NT lethal
CC1(C(=O)NS(=O)(=O)Cc2ccccc2)CCN1C(=O)Cc1ccccc1 (stereo not given),i,nt,i,8%,nt,2%
CC(NC1=CC(=O)c2cccnc2C1=O)C(O)c1ccccc1 (stereo not given),8.2µM*,3.7µM*,15µM*,6.5µM*,12µM*,18µM*
CCCCOC(=O)c1ccc(NC(=O)c2csnn2)cc1,i,nt,i,nt,nt,nt
Cc1ccn2c(Nc3ccc4c(c3)OCO4)c(-c3ccccn3)nc2c1,?,-3%,i,?,14%,?
COC(=O)c1ccccc1NC(=O)N1CCN(S(=O)(=O)c2ccc(Cl)cc2)CC1,i,?,?,?,9.2µM*,0%
Cc1ccc(S[C@@H](CCN2CC[C@H](C)CCC2=O)c2ccccc2)cc1,?,?,12µM*!,-1%,-6%,-8%
CCCCOP(=O)(OCCCC)C1(NS(=O)(=O)c2ccccc2)C=CC(=O)c2ccccc21 (stereo not given),?,?,?,23µM*,?,21µM*
OC(c1ccc(F)c(F)c1)c1nc(-c2ccc3c(c2)OCO3)cs1 (stereo not given),i,nt,i,-25%,nt,-8%
CCc1ccc(N(CC)C(=O)Cn2c(=O)oc3ccccc32)cc1,i,nt,i,nt,nt,nt
COc1cccc2c1C(=O)c1c(O)c3c(c(O)c1C2=O)C[C@@](O)(C(=O)CO)C[C@@H]3O[C@H]1C[C@H](N)[C@H](O)[C@H](C)O1,?,-1%,nt,0.33µM*,-14%,9.2µM*
O=C(ONc1ccc(N=NC(=O)c2ccccc2O)cc1)c1ccccc1,i,12%,i,1.8µM*,7%,2.3µM*
COc1cccc(NC(=O)c2oc3ccccc3c2NC(=O)C23CC4CC(CC(C4)C2)C3)c1,i,nt,i,nt,nt,nt
COc1cc(-c2cnc3c(NC=O)cc(-c4cccc(C(=O)NCCN(C)C)c4)cn23)cc(OC)c1OC,i,nt,i,-1%,nt,5%
COc1ccc2c(CNC3CCC(C)CC3)c(C(=O)O)n(Cc3ccccc3)c2c1 (stereo not given),i,nt,?,nt,nt,nt
Cc1nn2c(NCCN(C)C)c3c(nc2c1-c1ccccc1)CCCC3,i,13%,?,15µM*,?,15µM*
CC(=O)Nc1cccc(NC(=O)CSc2nc(C)c(C)c(C)c2C#N)c1,i,6%,?,1%,24%,0%
COc1cccc(NC(=O)N(CCCN2CCOCC2)C(C)c2cc3ccccc3o2)c1 (stereo not given),i,25%,i,-12%,15%,16µM*
CCOC(=O)c1cc(-c2ccccc2)n(-c2cccc(C(=O)NC(C)CC)c2)c1C (stereo not given),i,nt,i,nt,nt,nt
COC(=O)c1cc2c(ccn2-c2ccc(F)cc2)n1Cc1cccc(OC)c1,i,?,13µM*,?,?,-11%
C=CCC[C@H](Cc1ccc(F)cc1)C(=O)OC[C@@H](Cc1c[nH]c2ccccc12)NC(=O)[C@@H](CC=C)CC(=O)N[C@@H](CO)Cc1ccccc1,?,18µM*,i,?,?,?
Cc1cc(C)c(S(=O)(=O)Nc2ccccc2-c2ccccc2)c(C)c1,?,?,18µM*,-20%,10%,-2%
Cc1nc(SCC(=O)O)c2oc3ccccc3c2n1,i,584%[0.0737 µM],i,-18%,-2%,-3%
Cc1ccc(-c2nn(-c3ccccc3)cc2/C=C/C(=O)Nc2nccs2)cc1,i,?,i,9.2µM*,3%,16µM*
Cc1ccc2c(=O)c(C(=O)c3ccc(F)cc3)cn(CC(=O)NCc3ccccc3)c2n1,i,nt,i,nt,nt,nt
CN=c1sc2ccccc2n1CC(O)COc1ccccc1 (stereo not given),i,20%,15µM*,-9%,3%,1%
SMILES,KB-3-1 cytotox,MCF10A rereplic,KB-V1 MDR tox,HT1080 IDH1KD tx,SW480 rereplic,HT1080NT lethal
CCN(C(=O)C(C)N1C(=O)/C(=C/c2ccco2)SC1=S)C1CCS(=O)(=O)C1 (stereo not given),?,24%,i,-18%,4.1µM*,-13%
COc1ccc(C(=O)C(CN2CCOCC2)c2ccccc2)cc1 (stereo not given),?,?,?,2µM*,-2%,7.1µM*
COc1cccc(C(=O)CSc2nc3ccccc3n2CC(=O)N2CCOCC2)c1,i,4%,21µM*,-14%,-1%,-1%
COc1cccc(C(Nc2ccccc2)c2ccc3ccc(C)nc3c2O)c1 (stereo not given),?,nt,?,7.3µM*,nt,10µM*
CCOCCc1nn2c(=O)cc(COC(=O)CNC(=O)c3cccc(C)c3)nc2s1,i,nt,i,nt,nt,nt
Cc1ccc2nc(SCC(=O)Nc3cc(C(F)(F)F)ccc3N3CCOCC3)[nH]c2c1,0.82µM*,0.58µM*,?,1µM*,5.2µM*,?
CCOCCCNC(=O)c1ccc2c(c1)N=C(CC)c1cc(Br)ccc1S2,1µM*,?,0.52µM*,0.092µM*,1.8µM*,?
O=C(NCC(c1cccnc1)N1CCc2ccccc21)c1cccc(Br)c1 (stereo not given),i,nt,i,nt,nt,nt
Cc1ccc(-c2csc(NC(=O)C[n+]3cc(-c4ccccc4)n4c3CCC4)n2)cc1,?,11%,i,?,?,-23%
CCC(C)(C)n1nnnc1CN(Cc1ccco1)Cc1cc2cc3c(cc2[nH]c1=O)OCO3,i,18%,?,5%,15%,6%
CCOc1c(Cl)cc(CNc2ccc(S(N)(=O)=O)cc2)cc1OC,i,-2%,i,-11%,8%,0%
Cc1ccc(NC(=O)C2CCN(c3cc(C)nc4c(-c5ccc(Cl)cc5)c(C)nn34)CC2)c(C)c1,i,nt,i,nt,nt,nt
COc1ccc(CN2C(=O)C(C)Nc3ncnc(N4CCc5ccccc5C4)c32)cc1 (stereo not given),2.3µM*,nt,?,2.3µM*,nt,2.1µM*
COc1cc(CNC2CCCCCCC2)ccc1OCC(N)=O,i,19%,i,-2%,?,-2%
O=C(Nc1ccc2c(c1)OCO2)c1ccc(Br)c(S(=O)(=O)N2CCCC2)c1,?,17%,5.2µM*,-12%,-7%,-5%

# High-throughput results deposited in PubChem BioAssay by National Center for Advancing Translational Sciences (NCATS).
